p53ts 39C kill – kills p53ts cells at the nonpermissive temperature | H1299-p53A138V viability at 39C, ATP luminescence, 24 h | Potency, µM (titrated, usually from 46.1 µM), for the others: at the highest dose activity change, negative = cell killing, usual class: cytotoxic | 1.5% of 130,000 active | AID 902; further: potency means the concentration at half of the fitted maximal effect; on the % scale 0 is the no-effect control and ±100 the full control effect; nearly all actives have a fitted effect of over 55% in size
Hsp90 Hop PPI – changes Hsp90-Hop TPR2A binding signal, up or down; AlphaScreen TPR2A-His6 binding biotin-Hsp90 C-terminal peptide; Potency, µM (series often up to 57 µM), for the others: top-dose activity change, negative = inhibition; 0.44% of 71,000 active; active means well fitted curve in either direction with a large enough effect; inconclusive means small, poorly fitted or top-dose-only effect, or another doubt; further: potency means the concentration at half of the fitted maximal effect; on the % scale 0 is the no-effect control and ±100 the full control effect
IMPase cell inh – IMPase inhibition in cells. P97697. CHO-M1 cells, IP1 accumulation, HTRF TR-FRET ratio. inhibition (IP1 accumulation), % at 46.1 µM. 120,000 tested, under 10 active; active means well fitted curve in the direction sought with a large enough effect in the signal ratio, not every such curve was filed as active; inconclusive means small, poorly fitted or top-dose-only effect, or a change in a side signal; inactive means no such curve, though single readings can be large or run the other way; the % refers to the signal ratio;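 further: cells stimulated with carbachol in lithium chloride buffer; plate controls were DMSO basal wells for no effect and reference inhibitor wells for full effect; higher means more IMPase inhibition seen as more IP1 and lower FRET ratio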
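Cellular IMPase inhibition is scored as a rise in cytosolic IP1, detected by competitive TR-FRET between d2-labelled IP1 and a europium anti-IP1 antibody. M1-expressing CHO cells were stimulated with carbachol for 30 min at 37C, with lithium (50 mM LiCl) present in the buffer.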
IkB signaling – suppresses IkB signaling in ABC-DLBCL reporter cells; 0.04% of 110,000 active; AID 445; Potency, µM (top dose mostly 57.1 µM), for the others: at the top dose IkBa stabilization activation; ABC-DLBCL IkBa-CBG/CBR dual luciferase ratio, 4 h; response scale: scaled: untreated 0%, proteasome inhibitor 100%; active means well fitted curve in the direction sought with a large enough effect in the signal ratio, not every such curve was filed as active; inconclusive means small, poorly fitted or top-dose-only effect, or a change in a side signal; the % refers to the signal ratio;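 further: potency means the concentration at half of the fitted maximal effect; the direction sought is a rising ratio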
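Luminescence ratio of IκBα-fused green versus native red beetle luciferase in OCI-Ly3 cells, 4 h post-doxycycline with compound; red signal alone, scaled from basal (0%) to zero light (-100%), flagged nonspecific or cytotoxic effects.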
FLuc inh – blocks Photinus pyralis firefly luciferase activity. 2.2% of 72,000 active. P08659. Potency, µM (highest dose often 57.1 µM), for the others: at the highest dose activity change, negative = inhibition, hits mostly inhibitors. purified firefly luciferase, luminescence, 8 min; further: potency means the concentration at half of the fitted maximal effect; on the % scale 0 is the no-effect control and ±100 the full control effect; nearly all actives have a fitted effect of over 40% in size
Target sequence (P08659 whole entry, looked up): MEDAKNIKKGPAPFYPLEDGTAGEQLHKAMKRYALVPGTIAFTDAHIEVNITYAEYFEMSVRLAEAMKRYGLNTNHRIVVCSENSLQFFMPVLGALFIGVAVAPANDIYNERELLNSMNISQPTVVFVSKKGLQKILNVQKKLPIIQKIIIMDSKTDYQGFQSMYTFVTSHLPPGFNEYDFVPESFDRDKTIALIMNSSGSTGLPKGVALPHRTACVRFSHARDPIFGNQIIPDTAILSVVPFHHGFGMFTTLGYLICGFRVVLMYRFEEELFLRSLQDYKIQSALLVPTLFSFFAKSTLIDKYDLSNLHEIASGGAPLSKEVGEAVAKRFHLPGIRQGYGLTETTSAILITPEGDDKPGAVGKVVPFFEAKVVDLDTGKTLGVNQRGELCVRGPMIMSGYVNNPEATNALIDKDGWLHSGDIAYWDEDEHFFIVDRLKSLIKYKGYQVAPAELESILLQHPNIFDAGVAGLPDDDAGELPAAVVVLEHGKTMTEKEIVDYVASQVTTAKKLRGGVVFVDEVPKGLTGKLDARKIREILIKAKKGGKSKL
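Here, luciferase activity is measured as luminescence following an 8 min room-temperature reaction at 10 uM ATP, pH 7.2. Every library sample is titrated.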
p53ts 32C kill – kills p53ts cells at the permissive temperature. H1299-p53A138V at 32C, ATP luminescence viability, 24 h. Potency, µM (highest dose often 46.1 µM), for inactives: at the top dose activity change, negative = cytotoxicity, usual class: cytotoxic. 0.93% of 130,000 active;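 further: potency means the concentration at half of the fitted maximal effect; 0% = DMSO and -100% = full killing by reference compound; nearly all actives have a fitted effect of over 55% in size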
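H1299-p53 A138V cells (temperature-sensitive p53) exposed 24 h to up to 46 uM compound at 32C, where p53 is wild-type in conformation. Viability read as ATP luminescence and normalised to DMSO and 100 uM tamoxifen. AC50 fitted with the Hill equation.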
Numbers without * were called inactive; ? = inconclusive; . = not tested or not shown; [ ] = remark or other dose. This is one part of a sample in which hits are shown more often than they occur. Unless noted, the call rests on the fitted dose curve; in most records, active means well fitted curve in the direction sought with a large enough effect; inconclusive means small, poorly fitted or top-dose-only effect, or another doubt; inactive means no such curve, though single readings can be large; an effect the other way counts as inactive or inconclusive.

SMILES	p53ts 39C kill	Hsp90 Hop PPI	IMPase cell inh	IkB signaling	FLuc inh	p53ts 32C kill
O=C(NCc1cccnc1)c1c[nH]c2cc3c(cc2c1=O)OCCO3	?	1%	13	2%	13µM*	?
O=C(O)[C@@H]1[C@@H]2O[C@H]([C@@H](Br)[C@H]2Br)[C@H]1C(=O)O	-13%[9.22 µM]	-3%[11 µM]	.	1%[11.4 µM]	3%[11.4 µM]	2%[9.22 µM]
O=C(Nc1ccc(NC(=O)C2CC2)nc1)c1ccccn1	6.3µM*	-5%	1	?	20µM*	13µM*
COc1ccc(S(=O)(=O)c2c(Nc3cccc(C)c3C)sc(C(=O)c3ccccc3)c2N)cc1	-10%	.	.	1%	.	18%
CCCCC(=O)Nc1cc2nn(-c3ccc(OC)cc3)nc2cc1C	-10%	-2%	8	-3%	-8%	0%
CN(C)/C=N/c1cnc(C(=O)c2ccc(Cl)cc2)n1C	-29%	-7%	3	2%	13µM*	-26%
CC(=O)Nc1cccc(-c2nc3ccc(NC(C)=O)cc3[nH]2)c1	?	-7%	-12	2%	16µM*	?
CCN1CCN(c2cc(C)c3cc(NC(=O)/C=C/c4cccc(OC)c4OC)ccc3n2)CC1	?	.	.	11%	.	?
COc1ccc(C(=O)Nc2cc(OC)cc(OC)c2)cc1	?	1%	-4	?	4µM*	13µM*
O=C(c1cnccn1)N1CCC2(CC1)CCN(c1cccc(-c3ccccc3)c1)CC2	-2%	-21%	.	2%[11.4 µM]	0%[11.4 µM]	3%
COc1ccccc1CCNC(=O)C(C)Sc1nc(-c2ccccc2)cc(C(F)(F)F)n1 (stereo not given)	-23%	.	5	?	.	-14%
CCCCOC(=O)CN1C(=O)c2ccc(C(=O)OCCCC)cc2C1=O	-3%	25µM*	7	?	5%	0%
O=C(Nc1cccc(Cn2cccn2)c1)c1cc2c(s1)CCCC2	-27%	6%	18	?	13µM*	-24%
Cc1ccc(CCNC(=O)CCCn2c(=O)c3ccccc3n(CC(=O)Nc3cc(Cl)ccc3C)c2=O)cc1	-8%	.	.	2%	.	?
Cc1cccc(N2CCN(C(=O)C3CCCN(S(=O)(=O)c4ccc(Br)s4)C3)CC2)c1C (stereo not given)	6%	.	2	7%	.	-1%
c1cncc(-c2nc(-c3ccco3)cs2)c1	-4%	-10%	-9	?	-13%	5%
CCOC(=O)/C(=N\Nc1ccccc1)S(=O)(=O)c1ccccc1	.	.	7	.	.	.
Oc1[nH]c2ccccc2c1C=Nc1ccc2c(c1)OCCO2	13µM*	-18%	26	?	4µM*	?
COCc1cc(=O)n2c(-c3ccc(C)cc3)n[nH]c2n1	10µM*	-6%	3	?	13µM*	10µM*
COc1cc(SC)ccc1C(=O)Nc1ccon1	?	-3%	1	-2%	25µM*	?
COc1ccc(NC(=O)CCc2c(C)nc3c(c2C)c(=O)n(C)c(=O)n3C)c(OC)c1	-7%	.	.	?	.	-6%
Cn1nnnc1SCCNCc1ccccc1OCc1ccc(Cl)cc1Cl	?	.	.	?	.	-10%
FC(F)(F)c1cc(-c2ccco2)nc(NCc2cccs2)n1	20µM*	7%	7	5%	-1%	?
CCOc1ccc(NC(=O)CSc2oc(-c3ccc(C)cc3)nc2S(=O)(=O)c2ccc(C)cc2)cc1	0.79µM*	.	.	-1%	.	13µM*
CC1=C(C(=O)O)N2C(=O)[C@@H](NC(=O)[C@@H](N)c3ccccc3)[C@@H]2SC1	.	-3%[26 µM]	.	1%[25.6 µM]	4%[25.5 µM]	.
Cc1cc2nc(-c3cccnc3SCC(=O)NCc3ccco3)[nH]c2cc1C	5µM*	-2%	-16	?	4µM*	5µM*
COc1ccc(N2Cc3cccc(C(=O)Nc4ccc(C(C)C)cc4)c3C2=O)cc1	4µM*	.	.	-1%	.	5µM*

Compound activity deposited in PubChem BioAssay by National Center for Advancing Translational Sciences (NCATS).
